This is a sample that favours compounds with a hit; in the whole collection about 4.7% have one here.
PABP FP inh: PABP-poly(A) binding inhibition; inhibition, % at 35 µM; PABP-poly(A) RNA binding, fluorescence polarization; P11940; 290,000 compounds, 1% hits;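 note: calls also rest on retests at 20 µM and on dose response follow-up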
MLLE-PAM2 inh: blocks PAM2 peptide binding to the PABP1 MLLE domain; P11940; GST-MLLE / FITC-PAM2 fluorescence polarization; inhibition, % at 20 µM; 360,000 compounds, 0.36% hits; in the data active = inhibition above about 35%, passing the limit was not always enough;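 note: plate controls were DMSO wells with GST-MLLE for no effect and wells lacking GST-MLLE protein for full effect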
eIF4H FP inh: inhibitors of RNA binding by human eIF4H; Q15056; eIF4H fluorescence polarization binding assay; inhibition, % at 35 µM; 290,000 compounds, 0.94% hits; AID 2012;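 note: calls also rest on retests at 20 µM and on dose response follow-up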
ALR inh: human ALR oxidase inhibition via reduced H2O2. inhibition, % (test concentration not listed). purified ALR, DTT oxidation, H2O2 HRP-luminol luminescence. 290,000 compounds, 3.8% hits;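 active = mean replicate inhibition above about 79%, with every replicate also reaching it, limit read from the data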
Efflux pump inh: antifungal efflux pump inhibition, Nile Red retention; inhibition, % at 10 µM; S. cerevisiae Candida pump triplex; AID 485275; 330,000 compounds, 0.44% hits;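 active = plate passing quality check with inhibition over a set limit, or well fluorescence over plate mean plus 4 SD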;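 note: Nile Red retained in pooled yeast measured as flow cytometry median fluorescence; 0% = buffer negative control and 100% = Enniatin B positive control; higher means more Nile Red kept so more efflux inhibition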
UBC9 SUMO inh: blocks human SUMOylation mediated by UBC9 | P63279 | HTRF SUMOylation assay, SAE1/SAE2 + UBC9, in vitro | inhibition, % at 35 µM | 290,000 compounds, 0.36% hits | AID 2006; in the data active = inhibition above about 50%, passing the limit was not always enough
Target sequence (P63279 whole entry, looked up): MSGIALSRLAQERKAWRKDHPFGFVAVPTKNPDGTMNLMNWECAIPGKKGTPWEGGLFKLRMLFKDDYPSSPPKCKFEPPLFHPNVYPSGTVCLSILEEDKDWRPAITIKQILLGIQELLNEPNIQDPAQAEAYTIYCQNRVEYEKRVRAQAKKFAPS
* = called active by the depositor; . = not tested or not shown; + = active, no number. Unless noted, the rule behind the calls is not given here.

SMILES	PABP FP inh	MLLE-PAM2 inh	eIF4H FP inh	ALR inh	Efflux pump inh	UBC9 SUMO inh
N#CC(C#N)=Cc1cccn1-c1ccc(S(N)(=O)=O)cc1	54*	9	0.5*	-2	0	-3
O=C(NC1CCCC1)C1CCCN1S(=O)(=O)c1cccc2cccnc12 (stereo unspecified)	2	0	-3	89*	0	14
COc1cc(/C=C/C(=O)N[C@@H](Cc2c[nH]c3ccccc23)C(=O)O)ccc1O	7	-9	-1	86*	0	23
O=C(NN1C(=O)/C(=C/C=C/c2ccco2)SC1=S)c1ccccc1O	89*	-78	94*	69	2.0*	79*
O=C(Nc1ccc(O)cc1)C1CC=CCC1 (stereo unspecified)	13	3	12	99*	0	9
O=C(CSc1ccccn1)Nc1ccccc1F	-3	6	-7	8	0	-11
Cc1ccc(-c2cc(-c3ccccc3Cl)c(C#N)c(N)n2)o1	64*	-16	66*	-4	0	11
Cc1ccc(-c2n[nH]c(=S)n2C)cc1	1	-8	-9	.	.	18
CC1CN(C(=O)c2ccccc2Nc2ccc(SC(F)F)cc2)CC(C)O1 (stereo unspecified)	-6	0	-5	99*	0	4
CCS(=O)(=O)Nc1c(C(=O)OC)[nH]c2ccccc12	-6	7	-2	60	0	6
COc1ccccc1S(=O)(=O)N(C)C[C@H]1Oc2cc(C#CCC3CCCC3)ccc2S(=O)(=O)N([C@H](C)CO)C[C@H]1C	.	-66	.	.	.	.
COc1cc(C)c(N)cc1C(C)C	14	13	0	98*	0	-9
O=C(CCCc1c[nH]c2ccccc12)Nc1ncccc1O	-6	-1	-2	71	-1	0
O=C(O)c1cc(Cl)c2c(c1)[C@@H]1C=CC[C@@H]1[C@H](c1ccc(S(=O)(=O)N3CCOCC3)cc1)N2	4.1*	24	74*	-7	0	24
C=CCn1c(SCC(=O)c2ccc(O)c(O)c2)nnc1-c1ccc(OC)cc1	.	-62	.	91*	0	.
COC(=O)c1nnn(-c2nonc2N)c1CN1CCc2ccccc21	1	-1	-8	98*	0	-2
C[C@@H]1CN([C@@H](C)CO)C(=O)CCCn2nncc2CO[C@H]1CN(C)S(=O)(=O)c1ccccc1F	.	9	.	.	.	.
COc1cc(C(=O)c2ccccc2)c(OC)cc1C(=O)Nc1ccc(O)cc1	0	-14	-6	100*	1	12
c1csc(-c2nc3ccccn3c2NC2CCCCC2)c1	0	0	31	94*	0	19
COc1ccc(C(=O)NC(=S)N2CCN(c3ccccc3O)CC2)cc1	.	-22	.	99*	0	.
Cc1c(NC(=S)/C=C2\N(C)c3ccccc3C2(C)C)c(=O)n(-c2ccccc2)n1C	6	16	4	95*	0	6
Nc1cc(OCC(F)(F)F)cc([N+](=O)[O-])c1	-6	-4	8	3	0	-22
Cc1[nH]n(C(N)=S)c(=O)c1N=Nc1ccc(S(=O)(=O)N2CCCC2)cc1	-10	42*	2	1	0	-3
COc1ccc(C(=O)C(C)Sc2nnc(C3CC3)n2C2CC2)cc1 (stereo unspecified)	.	-8	.	-1	0	.
CC(=O)Oc1cccc(N2C(=O)c3ccc(C(=O)O)cc3C2=O)c1	4	-5	-5	7	0	19
SMILES	PABP FP inh	MLLE-PAM2 inh	eIF4H FP inh	ALR inh	Efflux pump inh	UBC9 SUMO inh
Cc1cc(C(=O)COC(=O)c2cc(Cl)c(O)c(Cl)c2)c(C)n1C	.	8	.	6	0	.
O=C(O)CSc1nc(-c2ccccc2)c(-c2ccccc2)[nH]1	6	-9	-11	.	0	10
O=C(N/N=C/c1ccc(O)cc1)/C(=C/c1ccccc1)CCO	0	2	-2	100*	0	14
Cc1ccc(CNC(=O)C2(S(=O)(=O)c3ccccc3)CC=CC2)cc1	2	0	-8	.	0	4
O=C(NCc1cccnc1)c1cn(-c2ccccc2)nc1-c1ccccc1	8	13	-3	-15	0	-13
C[C@H]1CN([C@@H](C)CO)C(=O)c2cc(-c3cccc(F)c3)cnc2O[C@H]1CN(C)C(=O)c1cnccn1	.	-15	.	.	.	.
CCCS(=O)(=O)NC(=O)C1(C)CCN(C(=O)c2ccccc2OC(C)=O)C1 (stereo unspecified)	.	-9	.	.	.	.
COc1ccc(N2C(=O)CSC2c2cccs2)cc1 (stereo unspecified)	118	7	4	99*	1	-18
CNC(=S)NN=C(C)CCCC(C)=NNC(=S)NC	.	-16	.	.	.	.
Cc1ccccc1-c1nnc(SCC(=O)N2CCCC2)o1	4	2	-3	.	0	6
CCCn1nc(C(=O)Nc2cccc(S(=O)(=O)N(C)c3ccccc3)c2)c2ccccc2c1=O	.	-2	.	-11	0	.
N#CC1(NC(=O)CSc2nc3ccccc3s2)CCCCC1	.	14	.	98*	0	.
O=C(Cc1ccc(F)cc1)N1CCN=C1SCc1ccc([N+](=O)[O-])cc1	-6	38*	-13	99*	0	-2
CCCCCCn1c(N2CCN(c3ccccc3)CC2)nc2c1c(=O)n(C)c(=O)n2C	-1	-7	-12	3	0	-27
O=C(CSc1ccc2c(c1)OCCO2)NCc1ccco1	4	25	2	98*	0	-6
CCOc1cc(/C=C2/C(=O)NN(c3cccc(Cl)c3)C2=O)ccc1O	-7	-144	40	98*	0	9
C=CCNC(=O)c1nc2ccccc2s1	1	5	0	.	0	13
Nc1nc(-c2cc3c(cc2Cl)OCCO3)cs1	-3	18	-4	99*	0	-4
COc1ccc(NC(=O)Nc2nc3c(s2)CCCC3)cc1	+	0	80*	10	0	-13
CCN(CC)C(=O)Cn1cc([N+](=O)[O-])cc1[N+](=O)[O-]	.	4	.	.	.	.
COC(=O)CCC(=O)OC1(C)C(=O)C=C2C=C(C3CC3)N(Cc3ccco3)C=C2C1=O (stereo unspecified)	53*	30	88*	-15	0	37
Cn1nc(C(C)(C)C)cc1C(=O)NCc1ccc2c(c1)OCO2	-5	-1	-10	-2	0	10
CCOC(=O)c1csc(-c2csc(CCNC(=O)c3ccccc3)n2)n1	.	-3	.	.	.	.
Cc1[nH]c2ccccc2c1/C=N/NC(=S)NC(C)C	-14	-40	-12	99*	0	2
CCOc1ccc(NC(=O)CSc2nccn(-c3ccc4c(c3)OCCO4)c2=O)cc1	.	35	.	98*	0	.
Cc1ccc(/C=N/n2c(-c3ccco3)n[nH]c2=S)cc1	2	-16	-8	63	0	8

Source: PubChem BioAssay (several laboratories)
